Measurements from PMC4336329 (PLoS ONE, 2015).
About 2,200 (0.71%) of roughly 310,000 compounds showed an effect of 50% or more. The effect is printed as a negative number. The sample as a whole holds a higher share of strong results than the screen did.

The molecules below were run against human ether-à-go-go-related gene (hERG) potassium channel (human, UniProt Q12809) (assay: primary screen, population patch clamp on CHO cells stably expressing hERG; higher = less effect of the substance).
Sequence of human ether-à-go-go-related gene (hERG) potassium channel (Q12809 whole entry, looked up): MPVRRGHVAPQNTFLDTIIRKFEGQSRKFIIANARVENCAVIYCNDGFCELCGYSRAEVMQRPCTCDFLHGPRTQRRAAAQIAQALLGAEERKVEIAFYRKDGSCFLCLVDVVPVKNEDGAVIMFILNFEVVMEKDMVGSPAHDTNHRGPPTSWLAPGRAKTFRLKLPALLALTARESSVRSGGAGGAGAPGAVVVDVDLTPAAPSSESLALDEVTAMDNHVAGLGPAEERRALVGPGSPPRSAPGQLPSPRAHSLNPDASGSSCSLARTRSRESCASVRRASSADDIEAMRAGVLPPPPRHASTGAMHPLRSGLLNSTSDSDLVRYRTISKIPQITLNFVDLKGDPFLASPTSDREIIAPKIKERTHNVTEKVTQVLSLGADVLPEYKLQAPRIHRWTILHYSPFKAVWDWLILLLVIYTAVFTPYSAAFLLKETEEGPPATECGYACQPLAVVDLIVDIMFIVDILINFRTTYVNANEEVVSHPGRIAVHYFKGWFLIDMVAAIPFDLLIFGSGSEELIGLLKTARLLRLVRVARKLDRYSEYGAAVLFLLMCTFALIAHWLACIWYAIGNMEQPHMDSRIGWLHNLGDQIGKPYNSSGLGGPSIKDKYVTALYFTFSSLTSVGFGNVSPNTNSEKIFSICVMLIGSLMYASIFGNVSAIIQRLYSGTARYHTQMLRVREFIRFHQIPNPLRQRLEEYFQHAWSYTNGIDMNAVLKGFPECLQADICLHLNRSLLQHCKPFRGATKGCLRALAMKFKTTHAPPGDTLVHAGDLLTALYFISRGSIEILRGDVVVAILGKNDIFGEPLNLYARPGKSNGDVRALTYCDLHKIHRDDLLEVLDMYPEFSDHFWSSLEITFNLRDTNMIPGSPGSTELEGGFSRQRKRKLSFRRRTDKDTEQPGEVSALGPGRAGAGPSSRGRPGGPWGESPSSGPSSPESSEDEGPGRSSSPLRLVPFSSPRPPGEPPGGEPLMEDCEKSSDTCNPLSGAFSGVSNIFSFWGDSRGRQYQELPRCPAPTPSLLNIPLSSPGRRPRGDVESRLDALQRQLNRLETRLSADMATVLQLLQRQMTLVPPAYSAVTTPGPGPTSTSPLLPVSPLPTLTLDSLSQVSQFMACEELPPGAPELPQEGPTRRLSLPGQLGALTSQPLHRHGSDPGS

| Compound | hERG current change (%, negative = inhibition) at 1uM [%] |
| --- | --- |
| CNc1nc(SC)nc2ccccc12 | 16.4 |
| COc1ccc(CCn2c(=N)c(C(=O)NCC3CCCO3)cc3c(=O)n4ccccc4nc32)cc1 (stereo not drawn) | -84.4 |
| O=C(CCC(=O)c1ccc(F)cc1)OCc1nnc(-c2ccc([N+](=O)[O-])cc2)o1 | 1.72 |
| Cc1cccc(C(=O)NCC(=O)NC2CCC(C)CC2)c1 (stereo not drawn) | 1.64 |
| Cc1ccc([N+](=O)[O-])cc1N/C=C1\CCCCC1=O | 16.5 |
| Cc1occc1C(=O)NC1CCCN(Cc2ccc(CC(C)C)cc2)C1 (stereo not drawn) | 6.64 |
| COc1ccc(C(=O)OCc2nnc(-c3ccccc3)o2)cc1S(=O)(=O)N1CCOCC1 | 4.07 |
| c1ccc(CN2CCC(Nc3nc(-c4cccnc4)nc4ccccc34)CC2)cc1 | -74.6 |
| COc1ccc(NS(=O)(=O)c2cccs2)cc1S(=O)(=O)N1CCOCC1 | 14.7 |
| O=C(CSc1nnc(-c2ccccc2)n1Cc1ccco1)NCc1ccc2c(c1)OCO2 | -22.2 |
| CCCc1ccc(-c2cc(C(=O)NCCc3ccc(S(N)(=O)=O)cc3)c3ccccc3n2)cc1 | 16.3 |
| Cc1ccc(CN2CCN(Cc3c(C)nn(C(C)C)c3C)CC2CCO)o1 (stereo not drawn) | 10.6 |
| Cc1cc(N2C(=O)C(O)=C(C(=O)c3cc4ccccc4o3)C2c2ccc(Cl)cc2)no1 (stereo not drawn) | 1.55 |
| Nc1nnc(SCC(=O)OCc2ccccc2)s1 | 14.4 |
| O=[N+]([O-])c1cc([N+](=O)[O-])c2nonc2c1Nc1ccc(O)cc1 | 2.03 |
| Nc1cccc2c1C(=O)N(C(=O)c1ccc(Cl)c(S(=O)(=O)N3CCCCCC3)c1)C2=O | 13.1 |
| CCN(CC)CCN(C(=O)C1=COCCO1)c1nc2ccc(C)cc2s1.Cl | -34 |
| O=C(/C=C/c1ccc(F)cc1)NCCNC(=O)/C=C/c1ccc(F)cc1 | 16.8 |
| CCOc1ccc(NC(=O)CCN2CCN(c3ccccc3)CC2)cc1 | 3.48 |

| Compound | hERG current change (%, negative = inhibition) at 1uM [%] |
| --- | --- |
| Fc1ccc(-c2nc3c(-c4ccc(F)cc4)cnn3cc2CCN2CCOCC2)cc1 | -3.19 |
| CCOC(=O)c1cnc(-n2nc(C)cc2C)nc1Nc1ccc(O)cc1 | 14.2 |
| COC(=O)c1ccccc1NC(=O)CN1CCCCCC1 | 16.5 |
| CCOCc1c(C(=O)NCc2ccccc2CN2CCCC2)oc2ccccc12 | -60.1 |
| CCc1ccc2c(CN3CCN(Cc4ccccc4)CC3)cc(=O)oc2c1 | -84.6 |
| CCOC(=O)c1cc2[nH]c3ccccc3c2[n+](-c2ccc([N+](=O)[O-])cc2)c1C.[Cl-] | -70.6 |
| CC1(C)CC(=O)c2cc(OCC(=O)NCCCN3CCN(c4ccc(F)cc4)CC3)ccc2O1 | -60.3 |
| CCOC(=O)N1CCN(CCC(=O)Nc2ccc(OC)cc2OC)CC1 | 3.55 |
| CC(C)COC(=O)NC1c2ccccc2Oc2ccccc21 | -2.38 |
| COc1cccc(CN2CCC(C(=O)N3CCN(c4ccccc4F)CC3)CC2)c1 | -20.8 |
| COCCCNC(=O)Cn1c(=O)n(CCCCCC(=O)Nc2ccccc2)c(=O)c2sccc21 | 14 |
| COc1ccc(C(=O)CCN2CCN(c3ccccc3OC)CC2)cc1.Cl | -4.48 |
| CC(=O)Nc1ccc(S(=O)(=O)N2CCN(c3nc(C)cc(C)n3)CC2)cc1 | 14.9 |
| O=C(OCc1nnc(-c2ccc([N+](=O)[O-])cc2)o1)C1CCN(C(=O)c2ccc(F)cc2)CC1 | -71.4 |
| COc1cc(Cl)c(CN2CCCC(CO)(Cc3ccccc3)C2)cc1OC (stereo not drawn) | -2.72 |
| Cc1cccc(N2CCN(CC(O)COCc3cccs3)CC2)c1C (stereo not drawn) | -63.9 |
| COc1cccc(/C=C/C(=O)Nc2ccc3c(c2)OCCO3)c1OC | 15.5 |
| CCCN(C(=O)c1ccc(N(C)S(=O)(=O)c2ccc(C)cc2)cc1)C1CCS(=O)(=O)C1 (stereo not drawn) | 14.8 |
| Cc1cccn2c(=O)nc(SCC(=O)NCc3ccc4c(c3)OCO4)nc12 | -1.11 |

| Compound | hERG current change (%, negative = inhibition) at 1uM [%] |
| --- | --- |
| NS(=O)(=O)OCCCc1ccc(C(F)(F)F)cc1 | 6.75 |
| O=S(=O)(CC(CN1CCCCC1)N1CCCCC1)c1ccccc1 (stereo not drawn) | 6.73 |
| CCn1c(CN2CCN(Cc3ccc(C)cc3)C(CCO)C2)nc2ccccc21 (stereo not drawn) | -50.5 |
| COCCCNC(=O)CC(C)c1ccccc1 (stereo not drawn) | 8.27 |
| CCCCOC(=O)c1ccc(OC(=O)c2cccnc2)cc1 | 5.73 |
| COc1ccc([N+](=O)[O-])cc1N(CC(=O)N1CCCC1)S(C)(=O)=O | 10.2 |
| CNNC(=S)NCCC1=CCCCC1 | 10.2 |
| CN(c1ccccc1)S(=O)(=O)c1cc(C(=O)N2CCN(c3ccccn3)CC2)ccc1Cl | 16.5 |
| CC(C)C(=O)N1CCN(CCN=CC2=C(O)CC(c3ccco3)CC2=O)CC1 (stereo not drawn) | 14 |
| O=C(c1cccs1)N1CCN(C(=O)N2CCOCC2)CC1 | 15.2 |
| CC(=O)N1CCN(c2ccccc2NC(=O)c2cc(Br)ccc2Cl)CC1 | -27 |
| O=S1(=O)CCC(NC(=S)Nc2ccc3ccccc3c2)C1 (stereo not drawn) | 11.6 |
| CC1(C)Cc2c(cnn2-c2ccc(F)cc2)C(NC(=O)C2=NNC(=O)CC2)C1 (stereo not drawn) | -52.1 |
| COC(=O)C1=C(CSCc2ccco2)NC(=O)NC1c1cc(C)ccc1C (stereo not drawn) | -8.26 |
| COc1ccc(-c2csc(NC(=O)CCNC(=O)c3ccco3)n2)cc1OC | -3.11 |
| O=C(Nc1ccc(-c2nc3ccccc3o2)cc1)c1cc(-n2cnnc2)ccc1Cl | 6.74 |
| O=C(NCc1ccccc1)c1onc(CSc2ccc(F)cc2)c1C(=O)NCCCN1CCOCC1 | -54.9 |
| Cc1ccc(CN2CCC(c3cc(-c4ccc(Cl)cc4)n[nH]3)CC2)cc1 | -78.1 |
| COc1ccc(N2CCN(CC(O)COc3cc(C)ccc3C)CC2)cc1.Cl (stereo not drawn) | -9.86 |
